Measured values: PubChem BioAssay (NCI)
Several values for one entry are separate records, joined by “and”; a condition that tells them apart may be missing. Equal values may be shown once. This is part of a sample that, as a whole, favours compounds with a hit. Of some 79,000 tested, about 15% had one in any assay. Values without a mark were called inactive. Activity calls are given as the source filed them. No stated cut-off is given here; in the data, active means growth inhibition above about 70%; inactive means the rest.

Experiments:
[1] = NCI Yeast Anticancer Drug Screen. Data for the rad50 strain (AID 155);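 further: 0% = growth of vehicle-only cultures of the same strain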; details: S. cerevisiae rad50 strain growth inhibition; at 50.0 µM; stronger effect = higher value
Outline: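 A DNA repair-deficient yeast mutant serves as the test organism; compound-induced growth inhibition is calculated against vehicle-treated cells.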

[2] = NCI Yeast Anticancer Drug Screen. Data for the mec2-1 strain (AID 157); details: S. cerevisiae mec2-1 strain, at 50.0 µM, stronger effect = higher value
Outline: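 Strain: mec2-1 (DNA repair/cell cycle alteration). Compound exposure, then growth measured; inhibition expressed relative to vehicle.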

[3] = NCI Yeast Anticancer Drug Screen. Data for the sgs1 mgt1 strain (AID 161);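 further: 0% = growth of cultures given vehicle only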; details: S. cerevisiae sgs1 mgt1 strain, at 50.0 µM, stronger effect = higher value
Outline: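 Mutant yeast exposed to compound; growth scored against vehicle-only wells.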

[4] = NCI Yeast Anticancer Drug Screen. Data for the cln2 rad14 strain (AID 165);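 further: 0% = growth equal to vehicle treated cultures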; details: S. cerevisiae cln2 rad14 strain, at 50.0 µM, stronger effect = higher value
Outline: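 Compounds are applied to the cln2 rad14 yeast strain, and growth is then compared with that of vehicle-treated cultures to give inhibition.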

[5] = NCI Yeast Anticancer Drug Screen. Data for the bub3 strain (AID 167); details: S. cerevisiae bub3 mutant strain, at 50.0 µM, stronger effect = higher value
Outline: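 Inhibition values come from growth of compound-treated mutant yeast normalised to vehicle-treated controls.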

[6] = NCI Yeast Anticancer Drug Screen. Data for the mlh1 rad18 strain (AID 175); details: S. cerevisiae mlh1 rad18 strain growth inhibition; at 50.0 µM; stronger effect = higher value
Outline: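 Read-out is yeast growth inhibition, calculated against vehicle-only controls. The compound was applied to a strain engineered with DNA damage repair alterations.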

Structure (SMILES) | growth inhibition [1] | growth inhibition [2] | growth inhibition [3] | growth inhibition [4] | growth inhibition [5] | growth inhibition [6]
CC(C)CCC(=O)O[C@H]1CC[C@@]2(C)C(=CC[C@@H]3[C@@H]2CC[C@]2(C)C(=O)CC[C@@H]32)C1 | 26.2% | 8.4% | 11.4% | 17.1% | 1.95% | 23.3%
C/C(=N\N=C(N)N)C(CN1CCCCC1)C(c1ccccc1)c1c(O)c2ccccc2oc1=O (stereo not drawn) | 13.7% | -2.6% | 10.6% | 24.4% | 28.9% | 16.9%
CN1C(=O)CC(=O)N(C)P1(=O)Oc1ccccc1 | -6% | 3.25% | 14% | -1.6% | -1.7% | 4.15%
Cc1c2ccccc2c(CNCCSCCCl)c2ccc3ccccc3c12 | 97.2% (active) | 98.5% (active) | 98.4% (active) | 98.3% (active) | 97.5% (active) | 98.8% (active)
Cc1[nH]cc2c1C(c1ccccc1F)=NCC(=O)N2 | 19.7% | -3.5% | 17.4% | -13.7% | 8.4% | 0.1%
CN1CC=C(c2cccn2C)CC1 | -24.2% | -24.9% | -6.45% | 4.05% | -10.4% | -37.8%
CCCCOP(=O)(NCCOC)OCCCC | -0.05% | 8.05% | -3.1% | 6.9% | 5.25% | 10.2%
C=C(C)C1(CC)C(=O)NC(=O)N(C)C1=O (stereo not drawn) | 11.8% and -4.5% | 7.5% and 9.4% | -1.25% and -7.5% | 10.2% and -11.2% | 3.65% and 1.5% | -7.95% and -13.1%
O=[N+]([O-])c1ccc(C2C3C(c4ccccc4)=NCCCN32)cc1 (stereo not drawn) | -0.2% | 12.2% | -8% | -15.2% | -12.2% | -14.7%
O=C1NC(=O)C(=O)C(=O)N1 | -16.2% | 8.15% | -1.75% | -32.2% | 1% | 0.5%
CN(N=O)c1ccc([N+](=O)[O-])cc1 | 26.2% | 26.4% | 15.8% | 18.2% | 24.4% | 28.1%
CC(Cl)C(=O)OC(C)C(=O)O (stereo not drawn) | 12.1% | 17.1% | 12.5% | 8% | -2.7% | 3.4%
O=[N+]([O-])CCCl | 3.8% | 2.1% | -3.4% | 3.9% | 3.95% | -3.9%
C#CC1(O)CCC(C(C)(C)C)CC1 (stereo not drawn) | 10.2% and -5.45% and 20.4% | 6.6% and 25.3% and -12.8% | -7.35% and -4.35% and -1.95% | 7.3% and -22.6% and 7.2% | 9.05% and 10.4% and -10.2% | -17.9% and -4.15% and 10.8%
[F][Sn]([c]1ccc(Cl)cc1)([c]1ccc(Cl)cc1)[c]1ccc(Cl)cc1 | 98.2% (active) | 95.2% (active) | 98.5% (active) | 95.9% (active) | 96.2% (active) | 98.2% (active)
CC(C)([N+](=O)[O-])S(=O)O | -9.15% | -14.2% | -22% | -1.05% | -5.4% | -0.65%
C[N+]1([O-])[C@H]2CC(OC(=O)[C@H](CO)c3ccccc3)C[C@H]1[C@H]1O[C@H]12 (stereo partly drawn) | -9.75% | -3.35% | -14.9% | -26.5% | -34.2% | -10.1%
CC1=CC(=O)C=CC1=Nc1ccc(N(CCCl)CCCl)cc1 | 22.4% | 11.2% | 6.65% | 2.95% | -1.45% | -5.25%
CC1C(C(=O)c2ccc(-c3ccccc3)cc2)N1C(C)(C)C (stereo not drawn) | -10.4% | 10.2% | 7.75% | 23.4% | 1.15% | -11.8%

Structure (SMILES) | growth inhibition [1] | growth inhibition [2] | growth inhibition [3] | growth inhibition [4] | growth inhibition [5] | growth inhibition [6]
CCOS(=O)OCC | 19% | 0.35% | -26.1% | 17.9% | 17.6% | 9.2%
CCC[CH2][Pb]([CH2]CCC)([CH2]CCC)[O]C(C)=O | 9.6% | -7.95% | 16.1% | 25.1% | 25% | 13.3%
c1ccc(C2(N3CCC4(CC3)OCCO4)CCCCC2)cc1 | 13% | -2.9% | 9.2% | -17.6% | 1.35% | 6.35%
CN(C)C(=O)Oc1c(Cl)cccc1Cl | 28.4% | 24.4% | 5.65% | 10.5% | 36.8% | 14.1%
CCC1CN2CCC1CC2C(O)c1cc[n+]([O-])c2ccc(OC)cc12 (stereo not drawn) | -11.7% | 7.25% | -7.6% | 1.75% | -8.05% | -12.4%
Cc1cc(OCC2=NCCN2)c(C)c(C)c1Cl | 44.3% | 26.9% | 36.1% | 51% | 9.2% | 79.3% (active)
C1CCN2CC3CCCN4CCCC(C2C1)C34 (stereo not drawn) | 5.5% and 7.1% | -21.9% and -1.05% | 7.3% and -16.1% | -0.35% and -0.5% | -11.9% and -6.6% | -96.5% and -85.2%
Cn1nc(-c2ccc(S(=O)(=O)F)cc2)s/c1=N/NC(=O)c1ccccc1 | 4% | 2% | 19.8% | 23.4% | 18.6% | 3.65%
O=[N+]([O-])O.[Ce] | 13.3% | 3.35% | 17.9% | 5.8% | 24.6% | 4.15%
O=[N+]([O-])c1ccc2c(c1)Oc1cccnc1[Se]2 | 16.1% | 8.6% | 20.9% | 8.25% | -11.5% | 38.8%
FC(F)(F)C1(F)N(Cc2ccccc2)C1(F)C(F)(F)F (stereo not drawn) | 9.1% | -7.5% | -10.3% | -6.65% | 7% | -9.95%
COc1cccc(C(O)CN(C)C)c1OC (stereo not drawn) | 7.05% | -6.65% | 11.2% | 30.2% | -9.85% | 9.95%
C1CN([PH+](N2CC2)N2CC2)CCO1.[C-]#[O+].[C-]#[O+].[C-]#[O+].[C-]#[O+].[C-]#[O+].[Mo] | -17.9% | -1.7% | -7.3% | -31.4% | 3.9% | 3.95%
Cc1ccc(S(=O)(=O)NNP(Br)(c2ccccc2)(c2ccccc2)c2ccccc2)cc1 | 26.3% | -1.1% | 5.7% | -0.75% | 5.35% | 12.4%
[CH3][Sn]([CH3])([CH3])[S]C(=S)N1CCOCC1 | 98.7% (active) | 90% (active) | 98.2% (active) | 94.2% (active) | 98.5% (active) | 98.5% (active)
COc1cc2c(cc1OC)C13CCN4CC5=CCOC6CC(=O)N2C1C6C5CC43 (stereo not drawn) | -13% and 7.35% | -43.9% and -36.3% | -20.9% | 4% | -8.6% | -0.6% and -1.65%
N#CN1CC(C(=O)N2CCCCC2)C=C2c3cccc4[nH]cc(c34)CC21 (stereo not drawn) | 9.5% | -10.8% | 34.5% | 0.05% | 8.95% | 10.9%
NC1CCCCC1.[O]=[Ge].[O]=[Ge].[O]=[Ge][OH].[O]=[Ge][OH] | -26.9% | -10.9% | -10.8% | 13.1% | 12.9% | 4.95%
CC[C@@]1(O)C(=O)OCc2c1cc1n(c2=O)Cc2c-1nc1ccccc1c2Cl | 94.9% (active) | 92% (active) | 63.8% | 81.8% (active) | -6.7% | 46.3%
